# High-throughput results from PubChem BioAssay.
# The list is not random: actives were taken first. Their share in the collection is about 2.3%.
# Rango-impB inh: prevents formation of the Rango-importin beta complex | 0.031% of 340,000 active | AID 540263 | Rango CFP/YFP FRET sensor + importin beta, 45 min | Potency, µM (series often up to 92.2 µM), inactives show at the highest dose inhibition of complex formation; calls by dose curve;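 note: 0% = DMSO wells and 100% = buffer wells lacking importin beta; nearly all actives have a fitted effect of over 15% in size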
# Target sequence (Q14974 whole entry, looked up): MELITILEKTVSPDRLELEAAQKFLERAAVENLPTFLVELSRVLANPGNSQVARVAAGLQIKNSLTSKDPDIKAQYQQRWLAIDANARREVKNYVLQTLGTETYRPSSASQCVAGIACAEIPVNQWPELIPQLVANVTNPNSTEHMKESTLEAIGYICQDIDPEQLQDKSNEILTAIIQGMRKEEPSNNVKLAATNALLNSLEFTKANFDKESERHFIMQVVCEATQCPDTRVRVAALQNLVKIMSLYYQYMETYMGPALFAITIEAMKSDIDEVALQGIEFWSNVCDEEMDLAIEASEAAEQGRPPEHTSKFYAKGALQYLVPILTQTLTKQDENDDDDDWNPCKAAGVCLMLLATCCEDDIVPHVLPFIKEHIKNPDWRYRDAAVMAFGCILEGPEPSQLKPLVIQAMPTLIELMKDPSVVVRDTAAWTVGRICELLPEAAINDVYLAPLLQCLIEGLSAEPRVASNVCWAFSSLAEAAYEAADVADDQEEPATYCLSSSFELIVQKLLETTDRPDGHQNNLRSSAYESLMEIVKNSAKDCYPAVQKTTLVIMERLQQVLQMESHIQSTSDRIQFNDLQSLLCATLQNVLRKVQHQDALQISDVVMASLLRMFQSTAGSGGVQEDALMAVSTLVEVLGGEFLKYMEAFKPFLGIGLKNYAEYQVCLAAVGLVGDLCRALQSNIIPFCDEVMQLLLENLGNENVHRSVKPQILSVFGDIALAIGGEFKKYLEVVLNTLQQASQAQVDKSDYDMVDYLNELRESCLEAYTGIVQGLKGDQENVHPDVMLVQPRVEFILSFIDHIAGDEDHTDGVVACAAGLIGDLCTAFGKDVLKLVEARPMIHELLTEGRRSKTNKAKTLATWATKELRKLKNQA
#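 FRET biosensor (snurportin 1 IBB flanked by EYFP and cerulean), 50 nM, with compound 5 min, then 0.125 microM importin beta in PBS, 1 mM DTT, 0.02% Tween-20, 0.1% BSA. CFP/YFP ratio read after 45 min at room temperature; pre-read flags interference.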
# Rango dissoc inh: inhibitors of RanGTP-induced Rango-importin beta complex dissociation; O95149+P62826; Biochemical FRET Rango-importin beta, RanGTP-induced dissociation; Potency, µM (doses to about 46.1 µM), for inactives: at the highest dose activity change, negative = inhibition; 0.071% of 340,000 active; calls by dose curve; note: % of control where 0% means no effect; nearly all actives have a fitted effect of over 45% in size
#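 Two FRET readings bracket the reaction: one 5 min after compound meets Rango–importin beta, another 45 min after RanGTP-RCC1 (0.6 uM Ran, 0.2 uM RCC1, 2 mM GTP) is added. Only the second defines inhibition.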
# A549 tox: counter-screen for Nrf2 inhibitors: cytotoxicity in A549 cells; A549 ARE-Fluc cells, CellTiter-Fluor viability, 18-24 h; Potency, µM (titrated, usually from 46 µM), for inactives: top-dose activity change, negative = cytotoxicity, most hits filed as inhibitors; 0.16% of 390,000 active; note: % is set by controls: 0 for no effect and ±100 for the full control effect
#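 Cytotoxicity counterscreen: CellTiter-Fluor fluorescence was measured in A549 ARE_Fluc cells after 18-24 h of compound exposure in a concentration series. The subsequent BugLite luminescent read reports ARE-luciferase activity.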
# Nrf2 ARE act: Nrf2 pathway activation; AREc32 ARE-luciferase reporter (MCF7-derived line), luminescence, 24 h; Potency, µM (highest dose often 46.1 µM), for inactives: at the highest dose activation, hits mostly activators; 0.31% of 410,000 active; AID 624171; note: % of control where 0% means no effect; nearly all actives have a fitted effect of over 65% in size
#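 Steps: seed AREc32_Fluc cells (1000/well, 5% FBS OPTI-MEM); incubate overnight at 37 deg C; add 23 nL compound; incubate 24 hr; add Steady-Glo; hold 30 min RT; read luminescence.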
# Nrf2 block: inhibitors of Nrf2 signaling | 2.1% of 360,000 active | A549 ARE-Fluc reporter, luciferase luminescence, 18-24 h | Potency, µM (series often up to 46 µM), for the others: at the highest dose activity change, negative = inhibition, hits mostly inhibitors | AID 504444; note: % is set by controls: 0 for no effect and ±100 for the full control effect; nearly all actives have a fitted effect of over 60% in size
#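 Cells were seeded and rested 2 h, then exposed to compounds for 18-24 h. CellTiter-Fluor was read first as a viability measure. BugLite was added 15 min before the final luminescent read of ARE-luciferase activity in A549 cells.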
# * hit, by the source's call; ? = inconclusive; nt = no result shown; [ ] = remark or other dose. Unless noted, calls come from the whole dose curve; as a rule, active = well fitted curve in the direction sought with a large enough effect; inconclusive = small, poorly fitted or top-dose-only effect, or another doubt; inactive = no such curve, though single readings can be large; an effect the other way counts as inactive or inconclusive. Potency is the fitted concentration of half-maximal effect.
SMILES,Rango-impB inh,Rango dissoc inh,A549 tox,Nrf2 ARE act,Nrf2 block
CCC(=O)Nc1ccc(C(=O)OCC(=O)c2ccc(C)c([N+](=O)[O-])c2)cc1,4.2%,1.8%,nt,0.1%,7.31µM*
C/C(=N\NC(=O)C(c1ccccc1)c1ccccc1)c1ccc(O)cc1,1.6%,7.8%,9.6%,2.3%,?
O=C(NCc1cccnc1)/C(=C\c1ccc(-c2ccc(Br)cc2)o1)S(=O)(=O)c1ccccc1,?,5.6%,?,?,?
Cc1c(CCC(=O)O)c(=O)oc2cc(OCc3cccc(F)c3)ccc12,1.1%,8.6%,0.6%,1.6%,-0.1%
COc1cccc(N2CCN(C(=O)C3CCCN(S(=O)(=O)c4ccc(Br)s4)C3)CC2)c1 (centres undefined),nt,nt,-4.9%,5.0%,16.4µM*
COc1cccc(NC(=O)c2oc3ccccc3c2NC(=O)C(C)(C)C)c1,-2.3%,2.0%,-2.7%[1.84 µM],-0.3%,9.2µM*
COc1ccc(-n2c(/C=C/c3cccc4ccccc34)nc3ccccc3c2=O)cc1Cl,nt,nt,0.1%,-0.3%,nt
Cc1ccsc1/C=C/c1ccc2cccc(O)c2n1,-4.1%,26.9%,?,?,2.9%
COc1ccc(S(=O)(=O)Nc2cccc(-c3ccc(N4CCCCC4)nn3)c2)cc1F,nt,nt,-23.1%,12.2%,nt
Nc1c(-c2ccccc2)cc[nH]c1=O,nt,nt,-0.9%,nt,-4.2%
COc1ccc(C(CC(=O)c2ccc(O)cc2)S(=O)(=O)c2ccc(C)cc2)cc1 (centres undefined),-5.9%,6.8%,-15.2%,12.6µM*,6.5%
Cc1ccc2c(CC(=O)N3CCN(c4cccc(Cl)c4)CC3)coc2c1C,nt,nt,?,6.7%,?
Cc1ccc(S(=O)(=O)CCSc2nc(C)cc(C)c2C#N)cc1,?,18.5%,-21.2%,4.3%,20.6µM*
CC12CCC(C/C1=N\N=C1\NC(=O)/C(=C\c3cccc(Br)c3)S1)C2(C)C (centres undefined),7.0%,0.3%,?,7.1%,18.4µM*
Cc1ccc(N2CCN(C(=O)c3nn(C)c4c3CSc3ccccc3-4)CC2C)cc1 (centres undefined),nt,nt,-5.0%,0.1%,7.7%
COC(=O)C(C)Oc1ccc2c(c1)O/C(=C\c1ccco1)C2=O (centres undefined),?,20.6µM*,-20.6%,?,7.9%
Cc1sc2ncnc(Sc3nnnn3-c3ccccc3)c2c1C,-3.2%,7.8%,1.6%,8.91µM*,?
CCC(=O)N1CCN(c2ccnc3cc(Cl)ccc23)CC1,-0.4%,-11.0%,0.4%,0.3%,?
Cc1ccc(S(=O)(=O)NCCC(=O)Oc2ccc3ccc(=O)oc3c2)cc1,?,11.6µM*,-2.1%,0.3%,3.4%
O=C(Nc1cccc([N+](=O)[O-])c1)c1ccncc1,-1.0%,6.4%,7.1%,11.2µM*,6.4%
CCOC(=O)[C@]12CCC=C1N(Cc1ccc(Cl)cc1Cl)C(=O)[C@H](CC(=O)N1CCOCC1)C2,nt,nt,nt,0.2%,nt
Cc1ccc2nc(NC(=O)c3cc(-c4ccco4)nc4ccccc34)sc2c1,-0.4%,-3.0%,-10.5%,-0.1%,23.1µM*
CC(=O)c1cccc(NS(=O)(=O)c2ccc3[nH]c4c(c3c2)CCCCCC4)c1,nt,nt,-21.9%,3.6%,nt
CCn1cc(CNC(=O)c2ccc(OC3CCN(Cc4ccccn4)CC3)cc2)cn1,-0.2%,10.2%,1.4%,2.6%,11.6µM*
O=C(CSc1nnc(-c2c[nH]c3ccccc23)o1)N(Cc1ccccc1)c1ccc(F)cc1,0.1%,29.1%,?,3.8%,18.4µM*
SMILES,Rango-impB inh,Rango dissoc inh,A549 tox,Nrf2 ARE act,Nrf2 block
CCOC(=O)c1c(-c2ccc(C)o2)csc1NC(=O)CSc1nnc(C)s1,-0.5%,-1.6%,-18.8%,3.3%,?
CCCC(=O)NC(c1ccc(Cl)cc1Cl)c1ccc2cccnc2c1O (centres undefined),?,-12.1%,-17.6%,-0.7%,23.1µM*
O=c1oc2ccc(F)cc2cc1-c1nc(-c2cccs2)no1,nt,nt,-0.8%,4.9%,20.1%
O=C(Oc1c(CN2CCOCC2)cc(Cl)c2cccnc12)c1ccc(F)cc1,-1.7%,12.1%,nt,2.2%,23.1µM*
C/C(=N\NC(=O)C1CCCN(S(=O)(=O)c2ccccc2)C1)c1ccccn1 (centres undefined),0.7%,10.5%,?,0.5%,11.6µM*
Cn1c(=O)c2c(ncn2Cc2ccccc2)n(C)c1=O,0.2%,-8.1%,-2.8%,-0.1%,-14.9%
O=C(NCc1cccnc1)c1csc([C@@H]2O[C@H](CO)[C@H](O)[C@H](O)[C@H]2O)n1,nt,nt,nt,0.0%[9.22 µM],nt
Clc1ccc(Cn2c(-c3cccnc3Cl)nc3ccccc32)c(Cl)c1,5.7%,0.4%,?,2.3%,18.4µM*
O=C(Cc1ccc(NC(=O)N2CCSc3ncccc32)cc1)NCCc1ccccc1,nt,nt,5.3%,2.8%,-2.7%
O=C(c1ccc(N2CCN(C(=O)c3ccccc3Br)CC2)cc1)c1cccc(F)c1,?,-1.6%,-22.4%,0.3%,20.6µM*
O=C(Nc1nc2ccccc2[nH]1)c1cccc(Cl)c1,3.2%,0.7%,9.8%,5.01µM*,?
COc1ccc(-c2cn3ccccc3n2)cc1OC,4.5%,-1.0%,2.8%,11.2µM*,?
O=C(O)c1cccc2c1C(=O)c1ccccc1C2=O,1.5%,-1.0%,4.9%,-0.3%,-15.8%
O=C(c1ccccc1)c1ccc(C(=O)N2CCCC(C(F)(F)F)C2)cc1 (centres undefined),-2.7%,13.4%,-3.1%,0.2%,-3.1%
COc1ccc(Cc2c(-c3ccccc3)nc3c4ccccc4ccn23)c(C)c1,nt,nt,nt,5.01µM*,nt
CC(O)CNc1nc2c(c(=O)n(C)c(=O)n2C)n1Cc1cccc(Br)c1 (centres undefined),0.9%,-18.9%,-12.8%,0.7%,16.4µM*
Cc1ccc(C)c(C(=O)CCC(=O)Nc2ccc(N3CCN(C)CC3)cc2C)c1,-0.4%,-3.7%,-6.5%,1.4%,1.7%
Cc1ccc(NC(=O)NNC(=O)c2snnc2C)cc1,-2.3%,-11.0%,0.2%,4.5%,4.4%
O=C(c1ccc(Cl)c(S(=O)(=O)N2CCCCC2)c1)N1CCCCC1,-2.8%,?,-1.0%,0.2%,15.5%
O=C(Nc1nc2c(s1)CCCC2)c1cccc(S(=O)(=O)N2CCCc3ccccc32)c1,-4.9%,4.2%,1.4%,4.3%,20.6µM*
CCSc1ccc2cc(OC)ccc2[n+]1CC,-0.3%,-19.2%,-24.1%,0.3%,16.4µM*
Cc1ccc(/C(N)=N/OC(=O)c2ccc(F)cc2)cc1,-2.0%,4.2%,-10.8%,8.1%,?
O=C(CN1CCCCC1)Nc1nnc(-c2ccccc2)s1,-7.5%,-9.1%,-0.7%,?,25.0%
